# Test results published in PubChem BioAssay (EPA / NIEHS).
# Results filed as inconclusive are left out. Activity calls are given as the source filed them. The calls were made as follows: active = hit-call score of the fitted dose curve at least 0.9, where 1 is the maximum; inconclusive = response in the unintended direction; inactive = score below 0.9.
# Legend:
# [1] = molecular target: human Dual Specificity Protein Phosphatase 3 (DUSP3), DUSP3 (gene 1845) (UniProt P51452); experiment: NVS_ENZ_hDUSP3: NovaScreen (NVS) Enzymatic Assay for human Dual Specificity Protein Phosphatase 3 (DUSP3) (AID 2283152);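 also: phosphatase activity of recombinant human DUSP3 on a fluorogenic substrate without cells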
# Sequence of human Dual Specificity Protein Phosphatase 3 (DUSP3), DUSP3 (gene 1845) (P51452 whole entry, looked up): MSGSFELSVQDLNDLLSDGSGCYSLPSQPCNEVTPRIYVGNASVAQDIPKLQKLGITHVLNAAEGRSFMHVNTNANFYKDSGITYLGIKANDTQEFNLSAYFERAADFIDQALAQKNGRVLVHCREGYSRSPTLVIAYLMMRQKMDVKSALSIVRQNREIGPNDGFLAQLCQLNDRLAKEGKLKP
# Summary of the method: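 Cell-free assay with recombinant human DUSP3 and fluorogenic substrate, read by fluorescence intensity. Primary screen ran duplicate at 25 uM; actives followed up in concentration series; loss of signal versus DMSO scored.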
# [2] = molecular target: human Elastase, ELANE (gene 1991) (UniProt P08246); experiment: NVS_ENZ_hElastase: NovaScreen (NVS) Enzymatic Assay for human Elastase (AID 2283153)
# Sequence of human Elastase, ELANE (gene 1991) (P08246 whole entry, looked up): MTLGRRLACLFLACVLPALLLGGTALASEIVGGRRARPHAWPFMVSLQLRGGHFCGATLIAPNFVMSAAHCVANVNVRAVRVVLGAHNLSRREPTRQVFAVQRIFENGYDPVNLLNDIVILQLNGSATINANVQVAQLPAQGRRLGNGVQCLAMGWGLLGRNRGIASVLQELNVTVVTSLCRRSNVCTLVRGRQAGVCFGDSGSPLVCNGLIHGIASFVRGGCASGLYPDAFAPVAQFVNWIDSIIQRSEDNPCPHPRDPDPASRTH
# Summary of the method: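 Cell-free elastase from human neutrophils, 1.5 h after dosing, activity read by absorbance. Primary screen in duplicate at 25 uM; hits (e.g., 30% inhibition) rerun in singleton concentration-response up to 50 uM, fitted versus DMSO.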
# [3] = molecular target: Glycogen synthase kinase-3 beta (Homo sapiens) (UniProt P49841); experiment: NVS_ENZ_hGSK3b: NovaScreen (NVS) Enzymatic Assay for human Glycogen Synthase Kinase-3 beta (GSK3b) (AID 2283165)
# Sequence of Glycogen synthase kinase-3 beta (Homo sapiens) (P49841 whole entry, looked up): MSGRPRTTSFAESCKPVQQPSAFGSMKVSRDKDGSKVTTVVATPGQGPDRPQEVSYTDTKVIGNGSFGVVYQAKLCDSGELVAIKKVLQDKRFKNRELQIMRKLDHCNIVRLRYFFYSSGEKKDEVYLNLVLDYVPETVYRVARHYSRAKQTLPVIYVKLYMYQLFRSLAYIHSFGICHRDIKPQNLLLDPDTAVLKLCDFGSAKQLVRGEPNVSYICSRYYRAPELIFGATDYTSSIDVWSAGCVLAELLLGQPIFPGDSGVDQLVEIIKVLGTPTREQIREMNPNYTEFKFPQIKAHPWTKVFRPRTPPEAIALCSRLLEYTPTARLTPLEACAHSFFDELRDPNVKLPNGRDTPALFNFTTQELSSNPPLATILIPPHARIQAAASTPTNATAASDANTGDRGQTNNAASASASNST
# Summary of the method: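 Recombinant enzyme with specific fluorescent substrate, 1 h, product separated by electrophoretic mobility shift. Primary duplicate screen at 25 uM; actives (e.g. 30% inhibition) followed in singleton concentration-response to 50 uM. Signal loss fitted versus DMSO.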
# [4] = molecular target: human MAP Kinase-Activated Protein Kinase 2 (MAPKAPK2), MAPKAPK2 (gene 9261) (UniProt P49137); experiment: NVS_ENZ_hMAPKAPK2: NovaScreen (NVS) Enzymatic Assay for human MAP Kinase-Activated Protein Kinase 2 (MAPKAPK2) (AID 2283178)
# Sequence of human MAP Kinase-Activated Protein Kinase 2 (MAPKAPK2), MAPKAPK2 (gene 9261) (P49137 whole entry, looked up): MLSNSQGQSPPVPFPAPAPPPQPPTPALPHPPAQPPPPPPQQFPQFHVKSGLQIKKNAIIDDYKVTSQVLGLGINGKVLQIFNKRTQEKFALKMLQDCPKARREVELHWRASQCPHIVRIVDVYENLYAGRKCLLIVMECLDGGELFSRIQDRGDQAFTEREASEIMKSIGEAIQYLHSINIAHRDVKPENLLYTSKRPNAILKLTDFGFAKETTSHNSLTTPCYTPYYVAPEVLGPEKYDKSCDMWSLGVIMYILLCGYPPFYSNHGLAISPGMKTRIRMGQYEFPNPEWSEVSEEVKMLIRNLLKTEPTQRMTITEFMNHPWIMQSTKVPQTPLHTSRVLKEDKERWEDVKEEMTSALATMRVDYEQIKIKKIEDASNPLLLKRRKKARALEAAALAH
# Summary of the method: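 Cell-free recombinant human MAPKAPK2 activity measured by fluorescence with electrophoretic mobility shift separation of substrate and product, 1 hr after dosing. Loss of signal versus DMSO; primary screen at 25 uM, concentration-response up to 50 uM.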
# [5] = molecular target: Collagenase 3 (Homo sapiens) (UniProt P45452); experiment: NVS_ENZ_hMMP13: NovaScreen (NVS) Enzymatic Assay for human Matrix Metalloproteinase-13 (MMP13) (AID 2283182)
# Summary of the method: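 Recombinant MMP13 cleaving fluorescent substrate, cell-free, measured 1 h after dosing. Primary duplicate screen at 25 uM; actives tested in concentration-response up to 50 uM; loss of signal relative to DMSO.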
# [6] = molecular target: human Matrix Metalloproteinase-7 (MMP7), MMP7 (gene 4316) (UniProt P09237); experiment: NVS_ENZ_hMMP7: NovaScreen (NVS) Enzymatic Assay for human Matrix Metalloproteinase-7 (MMP7) (AID 2283183)
# Sequence of human Matrix Metalloproteinase-7 (MMP7), MMP7 (gene 4316) (P09237 whole entry, looked up): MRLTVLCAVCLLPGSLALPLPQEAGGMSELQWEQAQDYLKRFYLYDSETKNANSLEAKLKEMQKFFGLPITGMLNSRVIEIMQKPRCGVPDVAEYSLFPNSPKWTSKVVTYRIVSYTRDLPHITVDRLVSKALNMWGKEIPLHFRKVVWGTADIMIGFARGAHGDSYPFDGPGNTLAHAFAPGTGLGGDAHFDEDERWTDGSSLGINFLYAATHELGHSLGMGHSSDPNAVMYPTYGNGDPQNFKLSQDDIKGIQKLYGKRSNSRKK
# Summary of the method: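 Cell-free fluorescence enzymatic assay read 1 h after compound addition, activity loss analyzed against DMSO. Primary duplicate testing at 25 uM; compounds meeting threshold rerun in singleton concentration-response up to 50 uM.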
# [7] = molecular target: human Matrix Metalloproteinase-2 (MMP2), MMP2 (gene 4313) (UniProt P08253); experiment: NVS_ENZ_hMMP2: NovaScreen (NVS) Enzymatic Assay for human Matrix Metalloproteinase-2 (MMP2) (AID 2283184)
# Summary of the method: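 Cell-free recombinant MMP2 activity with a fluorescent substrate, read 1 h after dosing. Primary screen in duplicate at 25 uM; actives then run in concentration series; loss of signal fitted versus DMSO.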
# [8] = molecular target: human Matrix Metalloproteinase-9 (MMP9), MMP9 (gene 4318) (UniProt P14780); experiment: NVS_ENZ_hMMP9: NovaScreen (NVS) Enzymatic Assay for human Matrix Metalloproteinase-9 (MMP9) (AID 2283190);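 also: cell-free recombinant MMP9 protease activity read by fluorescent substrate signal; active means inhibition seen as loss of fluorescence signal versus DMSO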
# Sequence of human Matrix Metalloproteinase-9 (MMP9), MMP9 (gene 4318) (P14780 whole entry, looked up): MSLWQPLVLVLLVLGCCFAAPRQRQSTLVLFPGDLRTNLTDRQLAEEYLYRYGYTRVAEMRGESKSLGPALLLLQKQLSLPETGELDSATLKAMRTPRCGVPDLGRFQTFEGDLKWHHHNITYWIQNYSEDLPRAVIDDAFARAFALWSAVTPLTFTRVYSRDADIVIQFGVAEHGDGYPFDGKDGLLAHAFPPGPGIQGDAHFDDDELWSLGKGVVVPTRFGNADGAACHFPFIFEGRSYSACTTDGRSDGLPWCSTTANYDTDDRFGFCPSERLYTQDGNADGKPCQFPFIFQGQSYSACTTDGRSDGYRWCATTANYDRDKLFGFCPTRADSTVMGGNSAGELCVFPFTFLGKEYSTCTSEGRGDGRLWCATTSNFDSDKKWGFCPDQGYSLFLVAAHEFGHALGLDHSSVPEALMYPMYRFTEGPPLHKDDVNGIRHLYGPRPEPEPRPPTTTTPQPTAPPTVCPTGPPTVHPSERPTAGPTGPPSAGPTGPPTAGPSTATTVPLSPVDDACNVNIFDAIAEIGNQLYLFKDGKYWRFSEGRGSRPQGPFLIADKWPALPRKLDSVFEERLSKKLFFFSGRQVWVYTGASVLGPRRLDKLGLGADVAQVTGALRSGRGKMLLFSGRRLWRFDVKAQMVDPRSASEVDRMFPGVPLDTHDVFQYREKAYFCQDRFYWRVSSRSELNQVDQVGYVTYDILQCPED
# Summary of the method: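 Extracted enzyme, fluorescent substrate, 1 h post-dose read. Single conc 25 uM in duplicate, then concentration series for actives. Activity = signal loss relative to DMSO negative control.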
# [9] = molecular target: human Esterase Plasma (ES), BCHE (gene 590) (UniProt P06276); experiment: NVS_ENZ_hES: NovaScreen (NVS) Enzymatic Assay for human Esterase Plasma (ES) (AID 2283157)
# Sequence of human Esterase Plasma (ES), BCHE (gene 590) (P06276 whole entry, looked up): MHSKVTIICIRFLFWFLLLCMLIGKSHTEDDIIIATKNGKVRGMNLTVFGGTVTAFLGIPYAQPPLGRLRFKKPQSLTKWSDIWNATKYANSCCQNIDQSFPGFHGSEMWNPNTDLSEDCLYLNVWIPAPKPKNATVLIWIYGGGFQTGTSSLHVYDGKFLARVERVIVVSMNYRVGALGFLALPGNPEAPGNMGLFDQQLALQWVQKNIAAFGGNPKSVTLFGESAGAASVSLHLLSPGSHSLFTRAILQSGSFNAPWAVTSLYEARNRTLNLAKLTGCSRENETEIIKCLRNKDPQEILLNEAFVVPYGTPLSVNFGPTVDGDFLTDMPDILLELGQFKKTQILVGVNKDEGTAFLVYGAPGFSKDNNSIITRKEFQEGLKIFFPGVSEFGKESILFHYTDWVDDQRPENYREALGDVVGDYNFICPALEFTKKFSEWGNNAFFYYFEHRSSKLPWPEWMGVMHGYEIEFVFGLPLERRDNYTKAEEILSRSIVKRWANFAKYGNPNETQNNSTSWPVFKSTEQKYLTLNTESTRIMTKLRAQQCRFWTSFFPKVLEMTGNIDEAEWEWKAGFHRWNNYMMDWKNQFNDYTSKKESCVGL
# Summary of the method: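 Cell-free enzyme assay using esterase extracted from human plasma; colorimetric absorbance read 0.25 hour after dosing. Single-concentration duplicate screen at 25 uM, then concentration-response up to 50 uM; loss of signal scored against DMSO baseline.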
# [10] = molecular target: human Ephrin type-A Receptor 1 (EphA1), EPHA1 (gene 2041) (UniProt P21709); experiment: NVS_ENZ_hEphA1: NovaScreen (NVS) Enzymatic Assay for human Ephrin type-A Receptor 1 (EphA1) (AID 2283158);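 also: activity is signal loss versus DMSO meaning EphA1 kinase inhibition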
# Summary of the method: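 Cell-free enzymatic assay with recombinant EphA1 and fluorescent substrate; product separated by electrophoretic mobility shift, fluorescence intensity read 1 hour after dosing. Loss of signal versus DMSO baseline; primary duplicate screen at 25 uM, actives followed to 50 uM top concentration.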
# [11] = molecular target: Mitogen-activated protein kinase 3 (Homo sapiens) (UniProt P27361); experiment: NVS_ENZ_hMAPK3: NovaScreen (NVS) Enzymatic Assay for human Mitogen-Activated Protein Kinase 3 (MAPK 3) (AID 2283177)
# Sequence of Mitogen-activated protein kinase 3 (Homo sapiens) (P27361 whole entry, looked up): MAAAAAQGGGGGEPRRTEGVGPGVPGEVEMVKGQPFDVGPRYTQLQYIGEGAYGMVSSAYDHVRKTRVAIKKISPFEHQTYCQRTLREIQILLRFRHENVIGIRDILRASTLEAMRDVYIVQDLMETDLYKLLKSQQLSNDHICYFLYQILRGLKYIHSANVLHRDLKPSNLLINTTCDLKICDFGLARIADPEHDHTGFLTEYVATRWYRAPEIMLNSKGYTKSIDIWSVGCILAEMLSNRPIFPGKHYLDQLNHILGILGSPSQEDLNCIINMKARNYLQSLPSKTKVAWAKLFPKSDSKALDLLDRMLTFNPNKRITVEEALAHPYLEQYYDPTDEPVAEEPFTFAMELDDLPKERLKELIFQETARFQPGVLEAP
# Summary of the method: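 Cell-free enzymatic assay with recombinant protein and specific substrate; fluorescence and electrophoretic mobility shift read-out 1 h after dosing. Primary screen duplicate at 25 uM; actives then run in concentration-response up to 50 uM, loss of signal versus DMSO.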
# [12] = molecular target: human Phosphodiesterase 4A1 (PDE4A1), PDE4A (gene 5141) (UniProt P27815); experiment: NVS_ENZ_hPDE4A1: NovaScreen (NVS) Enzymatic Assay for human Phosphodiesterase 4A1 (PDE4A1) (AID 2283191)
# Sequence of human Phosphodiesterase 4A1 (PDE4A1), PDE4A (gene 5141) (P27815 whole entry, looked up): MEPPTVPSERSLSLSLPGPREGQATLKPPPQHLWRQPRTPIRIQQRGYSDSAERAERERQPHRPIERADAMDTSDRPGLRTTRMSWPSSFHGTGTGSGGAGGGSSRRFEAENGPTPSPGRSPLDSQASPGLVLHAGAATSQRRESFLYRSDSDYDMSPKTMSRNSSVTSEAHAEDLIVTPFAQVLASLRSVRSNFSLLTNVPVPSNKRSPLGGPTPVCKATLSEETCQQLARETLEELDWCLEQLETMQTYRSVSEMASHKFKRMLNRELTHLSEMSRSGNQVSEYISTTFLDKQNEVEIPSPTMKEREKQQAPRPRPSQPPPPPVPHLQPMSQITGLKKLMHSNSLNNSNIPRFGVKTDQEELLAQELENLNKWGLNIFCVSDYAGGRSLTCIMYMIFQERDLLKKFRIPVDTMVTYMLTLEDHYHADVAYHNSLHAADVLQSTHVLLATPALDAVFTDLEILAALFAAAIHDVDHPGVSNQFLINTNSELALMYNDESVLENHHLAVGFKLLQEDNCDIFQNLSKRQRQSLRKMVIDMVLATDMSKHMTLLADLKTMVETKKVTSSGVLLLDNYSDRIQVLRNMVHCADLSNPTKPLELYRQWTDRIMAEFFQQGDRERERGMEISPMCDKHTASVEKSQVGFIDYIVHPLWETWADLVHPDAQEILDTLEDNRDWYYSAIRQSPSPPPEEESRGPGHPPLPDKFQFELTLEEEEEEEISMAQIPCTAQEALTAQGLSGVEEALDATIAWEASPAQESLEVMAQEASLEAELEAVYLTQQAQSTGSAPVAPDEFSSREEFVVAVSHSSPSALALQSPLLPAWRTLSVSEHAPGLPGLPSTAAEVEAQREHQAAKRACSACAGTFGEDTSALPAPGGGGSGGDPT
# Summary of the method: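 Cell-free recombinant human PDE4A1 with fluorescent substrate; product separated by electrophoretic mobility shift, 1 h. Screened at 25 uM, then up to 50 uM in concentration-response; loss of signal fitted against DMSO.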
# [13] = molecular target: cAMP-dependent protein kinase catalytic subunit alpha (Homo sapiens) (UniProt P17612); experiment: NVS_ENZ_hPKA: NovaScreen (NVS) Enzymatic Assay for human Protein Kinase A (PKA) (AID 2283192)
# Summary of the method: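 Recombinant human PKA with specific fluorescent substrate, product separated by electrophoretic mobility shift, read 1 h after dosing. Primary screen at 25 uM in duplicate; actives then run in concentration-response up to 50 uM, activity relative to DMSO.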
# [14] = molecular target: human Phosphodiesterase 5 (PDE5), PDE5A (gene 8654) (UniProt O76074); experiment: NVS_ENZ_hPDE5: NovaScreen (NVS) Enzymatic Assay for human Phosphodiesterase 5 (PDE5) (AID 2283194)
# Summary of the method: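 Recombinant human PDE5 with specific substrate, read 1 h after dosing by fluorescence with electrophoretic mobility-shift separation of substrate and product. Initial single-concentration duplicate screen at 25 uM, actives followed in concentration series; loss of activity versus DMSO.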
# [15] = molecular target: human Janus Kinase 2 (Jak2), JAK2 (gene 3717) (UniProt O60674); experiment: NVS_ENZ_hJak2: NovaScreen (NVS) Enzymatic Assay for human Janus Kinase 2 (Jak2) (AID 2283169)
# Summary of the method: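 Cell-free recombinant human JAK2 enzyme activity assay, fluorescence/electrophoretic mobility shift read 1 h after dosing. Screened in duplicate at 25 uM, then concentration-response up to 50 uM; activity as signal loss relative to DMSO.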
# [16] = molecular target: human LYN Proto-Oncogene, Src family Tyrosine Kinase (LynA), LYN (gene 4067) (UniProt P07948); experiment: NVS_ENZ_hLynA: NovaScreen (NVS) Enzymatic Assay for human LYN Proto-Oncogene, Src family Tyrosine Kinase (LynA) (AID 2283173)
# Summary of the method: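 Recombinant kinase with fluorescent substrate; product separated from substrate by electrophoretic mobility shift and read 1 h after dosing. Duplicate screen at 25 uM, then concentration-response up to 50 uM; activity scored as signal loss against DMSO.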
# [17] = molecular target: human Mitogen- and Stress-activated Protein Kinase-1 (Msk1), RPS6KA5 (gene 9252) (UniProt O75582); experiment: NVS_ENZ_hMsk1: NovaScreen (NVS) Enzymatic Assay for human Mitogen- and Stress-activated Protein Kinase-1 (Msk1) (AID 2283187)
# Sequence of human Mitogen- and Stress-activated Protein Kinase-1 (Msk1), RPS6KA5 (gene 9252) (O75582 whole entry, looked up): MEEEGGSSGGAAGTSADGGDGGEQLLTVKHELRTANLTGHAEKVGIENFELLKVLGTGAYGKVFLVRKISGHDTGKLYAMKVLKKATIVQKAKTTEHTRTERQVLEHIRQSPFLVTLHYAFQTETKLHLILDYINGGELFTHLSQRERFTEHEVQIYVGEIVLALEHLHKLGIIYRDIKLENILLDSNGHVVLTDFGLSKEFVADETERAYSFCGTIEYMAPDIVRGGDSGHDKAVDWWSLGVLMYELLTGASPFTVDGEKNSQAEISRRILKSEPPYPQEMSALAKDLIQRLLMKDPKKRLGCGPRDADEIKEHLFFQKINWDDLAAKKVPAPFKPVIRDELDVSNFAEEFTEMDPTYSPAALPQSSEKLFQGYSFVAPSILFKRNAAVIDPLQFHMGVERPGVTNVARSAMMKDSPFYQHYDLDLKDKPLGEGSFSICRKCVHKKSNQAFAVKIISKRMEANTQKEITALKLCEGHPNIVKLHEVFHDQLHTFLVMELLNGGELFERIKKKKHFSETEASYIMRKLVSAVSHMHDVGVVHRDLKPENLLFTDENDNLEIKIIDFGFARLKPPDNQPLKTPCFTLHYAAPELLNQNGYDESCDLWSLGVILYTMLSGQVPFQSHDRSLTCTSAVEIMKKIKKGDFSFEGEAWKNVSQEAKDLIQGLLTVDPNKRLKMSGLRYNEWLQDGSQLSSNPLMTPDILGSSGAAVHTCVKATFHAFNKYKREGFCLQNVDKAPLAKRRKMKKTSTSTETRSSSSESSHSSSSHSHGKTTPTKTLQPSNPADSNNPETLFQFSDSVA
# Summary of the method: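 Recombinant kinase with fluorescent substrate; product separated by electrophoretic mobility shift, read 1 h after dosing. Screened in duplicate at 25 uM; hits (e.g. ≥30% inhibition) tested in concentration–response up to 50 uM. DMSO baseline.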
# [18] = molecular target: Histone deacetylase 3 (Homo sapiens) (UniProt O15379); experiment: NVS_ENZ_hHDAC3: NovaScreen (NVS) Enzymatic Assay for human Histone Deacetylase 3 (HDAC3) (AID 2283163)
# Summary of the method: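 Recombinant human HDAC3 with fluorescent substrate, 1 h after dosing; product separated from substrate by electrophoretic mobility shift and read by fluorescence. Primary screen at 25 uM in duplicate; actives (e.g. ≥30% inhibition) retested in concentration-response up to 50 uM.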
# [19] = molecular target: human Insulin Receptor (InsR), INSR (gene 3643) (UniProt P06213); experiment: NVS_ENZ_hInsR: NovaScreen (NVS) Enzymatic Assay for human Insulin Receptor (InsR) (AID 2283168)
# Summary of the method: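 Fluorescent substrate phosphorylation by recombinant kinase, product resolved by electrophoretic mobility shift, read 1 h after dosing. Screened in duplicate at 25 uM; hits (e.g., 30% inhibition) run in concentration-response to 50 uM; DMSO as baseline.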
# [20] = molecular target: human c-Jun N-terminal Kinases (JNK2), MAPK9 (gene 5601) (UniProt P45984); experiment: NVS_ENZ_hJNK2: NovaScreen (NVS) Enzymatic Assay for human c-Jun N-terminal Kinases (JNK2) (AID 2283171)
# Summary of the method: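 Cell-free recombinant human JNK2 activity assay; fluorescent substrate and product separated by electrophoretic mobility shift, read 1 h after dosing. Primary duplicate screen at 25 uM; actives run in concentration-response up to 50 uM, relative to DMSO.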
smiles,measurement,setting,value
CCCCCCCCOC(=O)c1cc(O)c(O)c(O)c1,outcome,[1],inactive
same,AC50,[2],12.5 µM (active)
same,outcome,[3],inactive
same,outcome,[4],inactive
same,AC50,[5],2.83 µM (active)
same,AC50,[6],22.1 µM (active)
same,AC50,[7],1.47 µM (active)
same,AC50,[8],1.09 µM (active)
Oc1ccc2ccccc2c1,outcome,[9],inactive
CC/C(=C(/CC)c1ccc(O)cc1)c1ccc(O)cc1,outcome,[2],inactive
same,outcome,[9],inactive
same,outcome,[10],inactive
same,outcome,[11],inactive
same,outcome,[7],inactive
same,outcome,[12],inactive
same,outcome,[13],inactive
same,outcome,[14],inactive
Cc1cc(F)ccc1-c1cc(N2CC[C@@H](O)[C@H]2CO)ncc1N(C)C(=O)C(C)(C)c1cc(C(F)(F)F)cc(C(F)(F)F)c1,AC50,[1],12.3 µM (active)
same,AC50,[14],4.05 µM (active)
CCCCOC(=O)c1ccc(O)cc1,outcome,[9],inactive
same,AC50,[5],25 µM (active)
CCCCCCCCOc1ccc(C(=O)c2ccccc2)c(O)c1,outcome,[1],inactive
CCN(Cc1cccnc1)C(=O)c1cccc(Cl)c1[C@]1(C)C(=O)N(Cc2ccc(OC)cc2OC)c2ccc(Cl)cc21,AC50,[1],14.1 µM (active)
same,AC50,[2],3.84 µM (active)
same,AC50,[9],16.8 µM (active)
same,outcome,[3],inactive
same,AC50,[5],9.38 µM (active)
same,AC50,[7],14.8 µM (active)
same,AC50,[8],24.9 µM (active)
CCN(CC)C(=O)c1cc(S(=O)(=O)Cc2ccccc2)c(N2CCC(c3ccccc3)CC2)cc1N(CC)CCN(C)C,AC50,[9],0.0737 µM (active)
same,outcome,[15],inactive
same,outcome,[16],inactive
same,outcome,[17],inactive
same,AC50,[12],9.38 µM (active)
same,outcome,[14],inactive
O=CCCCC=O,outcome,[9],inactive
same,outcome,[11],inactive
COc1ccc2cc(S(=O)(=O)N[C@H](CC(=O)N[C@H](Cc3ccc(CN4[C@H](C)CCC[C@@H]4C)cc3)C(=O)N(C)C(C)C)c3ccc4c(c3)OCO4)ccc2c1,AC50,[1],3.86 µM (active)
same,AC50,[2],9.38 µM (active)
same,AC50,[9],7.52 µM (active)
same,outcome,[3],inactive
same,outcome,[8],inactive
Cc1ccc2oc(CN(Cc3ccccc3)C(=O)Nc3c(F)cc(F)cc3F)c(-c3ccc(Cl)cc3)c2c1,AC50,[1],9.32 µM (active)
O=C1c2ccccc2C(=O)N1CCc1noc(-c2ccc(CN3CCCCCC3)s2)n1,AC50,[1],19.9 µM (active)
same,AC50,[9],18.2 µM (active)
Cc1occc1C(=O)Nc1ccc(C(=O)N2CCC(F)(F)/C(=C\C(=O)N3CCC(N4CCCCC4)CC3)c3ccccc32)cc1,outcome,[9],inactive
CC[C@@H]1C[C@H](N(Cc2cc(C(F)(F)F)cc(C(F)(F)F)c2)C(C)=O)c2cc(C(F)(F)F)ccc2N1C(=O)OC(C)C,outcome,[2],inactive
CC(=O)N1CCN(c2ccc(OC[C@H]3CO[C@](Cn4ccnc4)(c4ccc(Cl)cc4Cl)O3)cc2)CC1,outcome,[18],inactive
OCCO,outcome,[19],inactive
CCCC(=O)OCCC(C)C,outcome,[20],inactive
same,outcome,[11],inactive
c1ccc2ccccc2c1,outcome,[11],inactive
same,outcome,[17],inactive
Cc1cc2c(cc1C(F)(F)F)N(C(=O)Nc1ccc(Oc3cccnc3C)nc1)CC2,outcome,[4],inactive
Cc1oc2c(NC(=O)c3c(Cl)cccc3Cl)cccc2c1C(C)(C)O,outcome,[4],inactive
O=C(O)c1ccccc1C(=O)OCc1ccccc1,outcome,[17],inactive
COc1cccc([C@H](O)C2CCN(CCc3ccc(F)cc3)CC2)c1OC,outcome,[12],inactive
same,outcome,[14],inactive
CC[C@H](NC(=O)c1cc(F)ccc1NS(=O)(=O)c1cccc2cccnc12)c1ccccc1,outcome,[14],inactive
